Cruzain inh noDet = blocks cruzain activity in detergent-free assay; P25779; purified cruzain, Z-FR-AMC fluorescence, no detergent; Potency, µM, actives largely listed as inhibitors; 2.3% of 200,000 active; also: nearly all actives have a fitted effect of over 40% in size
Target sequence (P25779 123-467 limits assumed): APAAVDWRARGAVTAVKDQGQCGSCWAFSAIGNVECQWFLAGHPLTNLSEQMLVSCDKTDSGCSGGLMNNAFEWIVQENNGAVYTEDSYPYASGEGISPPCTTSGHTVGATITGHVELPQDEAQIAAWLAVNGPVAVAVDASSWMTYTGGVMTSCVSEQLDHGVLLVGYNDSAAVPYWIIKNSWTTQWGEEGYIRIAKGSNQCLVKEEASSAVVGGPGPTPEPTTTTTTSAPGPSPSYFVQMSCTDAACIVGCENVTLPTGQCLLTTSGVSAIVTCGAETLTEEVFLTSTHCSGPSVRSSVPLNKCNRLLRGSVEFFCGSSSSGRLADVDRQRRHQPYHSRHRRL
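Purified cruzain at 1.5 nM, pre-incubated 15 min with compound at room temperature in 100 mM sodium acetate pH 5.5, 5 mM DTT, 0.00005% Triton X-100. Reaction started with 2 uM Z-FR-AMC; AMC fluorescence increase over 60 s gives rate.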
Cruzain inh Det = blocks cruzain activity in presence of Triton detergent | P25779 | purified cruzain, Z-FR-AMC fluorescence, 0.01% Triton | Potency, µM, actives largely listed as inhibitors | 0.43% of 200,000 active; also: nearly all actives have a fitted effect of over 40% in size
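Steps: dispense cruzain (1.5 nM final) in acetate buffer pH 5.5 with DTT and 0.01% Triton X-100; pin-transfer compounds; incubate 15 min RT; add Z-FR-AMC (2 uM final); read fluorescence every 30 s, using the 60 s intensity change.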
Each line names hits and unclear results; the compound was inactive in the other large screens. A selection: hits, their analogues and other compounds. The true share with any hit is near 2.6%. Calls follow the shape of the dose curve; as a rule, active = well fitted curve in the direction sought with a large enough effect; inconclusive = small, poorly fitted or top-dose-only effect, or another doubt; inactive = no such curve, though single readings can be large; an effect the other way counts as inactive or inconclusive.

CC1CCCN(c2nc(-c3ccccc3O)nc3ccccc23)C1 (stereo unspecified)	none
Cc1ccc(CN2C(=O)c3ccccc3Sc3ccc(C(=O)OCc4ccco4)cc32)cc1	none
Cc1ccccc1Nc1nc(-c2sc(NC(=O)c3cccc(Cl)c3)nc2C)cs1	Cruzain inh noDet 6.3µM
O=C(CSc1nnc2c(n1)[nH]c1ccc(F)cc12)OCc1ccccc1	Cruzain inh noDet 13µM
CC(C)c1c(O)ccc2c1CCC1C(C)(C)CCC[C@@]21C (stereo partly specified)	none
COc1ccc(-c2nc(NC(=O)c3ccccc3)sc2-c2ccc([N+](=O)[O-])cc2)cc1	Cruzain inh noDet 7.9µM
Cc1ccc(S(=O)(=O)NCc2nc3cccnc3n2Cc2ccccc2Cl)c(C)c1	none
O=C(N/N=C/c1ccc(-c2cccc(C(F)(F)F)c2)o1)c1ccccc1O	Cruzain inh noDet 10µM
CCC(=O)N1CCc2cc(S(=O)(=O)NCCC(=O)NC(C)c3ccccc3)ccc21 (stereo unspecified)	none
COc1cc(/C(C)=N/NC(=S)NC(C)C)cc(OC)c1OC	none
Cc1ccc(-c2csc3nc(SCC(N)=O)n(Cc4ccccc4)c(=O)c23)cc1	none
CCC(Sc1nc2nccnc2c(=O)n1Cc1ccc(OC)cc1)C(=O)NC1CCCCC1 (stereo unspecified)	none
Cc1ccc(NC(=O)N2CCc3cc(S(=O)(=O)N4CCC(C)CC4)ccc32)cc1F	none
CC(C)C(=O)NCCc1nc2ccccc2n1CCCOc1ccc(Cl)cc1	none
O=C(NC1CCCc2ccccc21)c1cccc(S(=O)(=O)N2CCN(c3ccccc3)CC2)c1 (stereo unspecified)	Cruzain inh noDet inconclusive
O=C(COC(=O)CSc1cc(Cl)ccc1Cl)Nc1ncc(C(F)(F)F)cc1Cl	none
O=C(N/N=C/c1cn(-c2ccccc2)nc1-c1cccs1)c1ccc(Cl)cc1	Cruzain inh noDet 13µM
COc1ccc(-n2c(=O)c(CCc3ccccc3)nc3cnc(OC)nc32)cc1	none
O=C(NC1CCCCC1)c1ccc2c(c1)N(Cc1ccccc1Cl)C(=O)c1ccccc1S2	Cruzain inh noDet 10µM
O=c1oc2ccc(Cl)cc2cc1-c1nnc(Nc2cccc(C(F)(F)F)c2)s1	Cruzain inh noDet 5µM
O=C(N/N=C/c1ccc(-c2cccc(C(F)(F)F)c2)o1)c1ccccc1Br	none
O=C(CNc1ccc2c(c1)OCO2)N/N=C\c1cn(Cc2ccccc2)c2ccccc12	Cruzain inh noDet 12.6µM
Cc1ccc(Cl)cc1-n1c(CCC(=O)O)ccc1-c1cccs1	none
O=C(CNC(=O)c1ccc(Cl)cc1Cl)OCC(=O)c1ccc2c(c1)OCCO2	Cruzain inh noDet 3.16µM, Cruzain inh Det 3.16µM
CNC(=S)N/N=C/c1ccccc1Cl	none
CC(=O)Nc1ccc(NC(=O)c2ccc3c(c2)N(Cc2cccc(Cl)c2)C(=O)c2ccccc2S3(=O)=O)cc1	none
COc1ccc(-c2ccc(C#N)c(OC(=O)c3c(Cl)cccc3Cl)n2)cc1	Cruzain inh noDet inconclusive, Cruzain inh Det 28µM
O=C(CSc1ncnc2ccccc12)c1ccc2c(c1)OCCO2	none
Cc1ccc(S(=O)(=O)c2nc(-c3ccco3)oc2SCC(=O)c2ccc(Cl)cc2)cc1	Cruzain inh noDet inconclusive
O=C(CSc1nc2ccc(NC(=O)CSc3nnnn3-c3ccccc3)cc2s1)Nc1ccccc1	Cruzain inh noDet 5µM
COc1ccc(-n2cc(-c3ccccc3)c3c(NC4CCCC4)ncnc32)cc1	none
O=C(Nc1nc2ccc(Cl)cc2s1)c1ccc(S(=O)(=O)N2CCCC2)cc1	none
O=C(CSc1nc2ccccc2o1)Nc1nc(-c2ccccc2)c(-c2ccccc2)s1	Cruzain inh noDet 13µM
COc1cc(NC(=O)c2cccs2)c(C(=O)OCC(=O)c2cc(C)n(-c3ccccc3)c2C)cc1OC	Cruzain inh noDet 3.16µM
Cc1ccc(NC(=O)/C(C#N)=C/c2cc(C)n(-c3ccc(N4CCOCC4)c([N+](=O)[O-])c3)c2C)c(C)c1	Cruzain inh noDet inconclusive
CCOC(=O)C(NC(=O)NC1CCCCC1)(c1ccccc1)C(F)(F)F (stereo unspecified)	Cruzain inh noDet 3.2µM
Cc1cc(C(=O)COC(=O)CC2Sc3ccccc3NC2=O)c(C)n1-c1ccccc1 (stereo unspecified)	Cruzain inh noDet inconclusive
CC(=O)OC1C=C[C@]2(C)C(CC(OC(C)=O)[C@@]3(C)C4=CC(=O)OC(c5ccoc5)[C@]4(C)CCC23)C1(C)C (stereo partly specified)	none
CCOc1ccc(NC(=O)c2oc3ccccc3c2NC(=O)Cc2cccc(C)c2)cc1	none
CN1C(=O)C2(c3ccccc31)N(c1ccc(F)c(Cl)c1)C(=O)CS2(=O)=O (stereo unspecified)	Cruzain inh noDet inconclusive
COc1ccc(CCNC(=O)Cn2c(=O)nc(-c3ccccc3)c3cc(Cl)ccc32)cc1OC	none
O=C(CSc1nc(Nc2ccccc2)c2ccccc2n1)c1ccc(Cl)cc1	Cruzain inh noDet inconclusive
O=C(Nc1cccc(-c2cn3ccccc3n2)c1)c1cc2ccccc2oc1=O	Cruzain inh noDet inconclusive, Cruzain inh Det 3.5µM
COc1ccc(-c2nnc3n2N=C(c2ccccc2)CS3)cc1OC	none
COc1ccc(CCNC(=O)c2cc(Nc3ccccc3)nc3ccccc23)cc1OC	none
CCS(=O)(=O)n1nc(-c2ccc(C)cc2)nc1N	none
CCCCn1c(/C=N/Nc2nc3ccccc3[nH]2)nc2ccccc21	Cruzain inh noDet inconclusive
Cc1ncc([N+](=O)[O-])n1C[C@H](O)CCl	none
Cc1cc(=O)oc2cc(OCc3ccc(C(=O)N4CCN(c5ccc([N+](=O)[O-])cc5)CC4)cc3)ccc12	Cruzain inh noDet 13µM
O=C(CCCCCn1c(=O)c2sccc2n(Cc2ccc(Cl)cc2)c1=O)NCc1ccc2c(c1)OCO2	none
CCC(=O)N1CCc2cc(Br)cc(S(=O)(=O)CCC(=O)NCc3ccc(C)cc3)c21	none
COc1ccc(C2CC(=O)Nc3c2c(=O)nc2c(C)cccn32)cc1 (stereo unspecified)	none
Cc1cc(NC(=O)CSc2nc3c(sc4ccccc43)c(=O)n2CCCN2CCOCC2)n[nH]1	none
CCc1ccc(N2C(=O)N(CC(=O)C(C)(C)C)c3ccccc3S2(=O)=O)cc1	none
O=C1CSC(c2cn(-c3ccccc3)nc2-c2cc3ccccc3oc2=O)N1Cc1ccco1 (stereo unspecified)	Cruzain inh noDet inconclusive, Cruzain inh Det 28µM
COCC(=O)N1CCCc2ccccc21	none
CC(=O)N1c2ccccc2C(C)(c2ccc(C)cc2)CC1(C)C (stereo unspecified)	none
COC(=O)c1c(NC(=O)c2c(C)noc2C)sc2c1CCCCCC2	none
Cn1c(C(=O)N2CCN(C(=O)c3ccco3)CC2)cc2c(=O)n3ccccc3nc21	Cruzain inh noDet inconclusive, Cruzain inh Det 25µM
COc1ccc(/C=C/c2nc3cc(-c4ccccc4)ccc3o2)cc1O	none
Cc1cc(C(F)F)n2nc(C(=O)Nc3cccc(Cl)c3C)nc2n1	none
CC(=O)Nc1nc(-c2ccc(Br)s2)cs1	Cruzain inh noDet 13µM
O=C1N/C(=N/N=C/c2ccccc2)SC1(c1ccccc1)c1ccccc1	Cruzain inh noDet 4µM
Cc1ccc2[nH]c3c(NCCN4CCOCC4)ncnc3c2c1	Cruzain inh noDet 20µM
O=C1OCC2=C1C(c1ccc(F)cc1)Sc1ccccc1N2 (stereo unspecified)	none
COc1ccccc1N1CCN(c2csc3ccc(Cl)cc3c2=O)CC1	none
Cc1cc(C)c2c(=O)cc(C(=O)Nc3nc4ccc(F)cc4s3)oc2c1	none
CC1=NN(c2nc(-c3ccc(Cl)cc3)cs2)C(=O)C1	Cruzain inh noDet 7.94µM
O=C1N/C(=N\N=C\c2ccc3ncccc3c2)SC1Cc1ccc(SC(F)F)cc1 (stereo unspecified)	Cruzain inh noDet 16µM, Cruzain inh Det 25µM
Cc1ccc(C(=O)OC[C@H]2O[C@H](Cl)C[C@@H]2OC(=O)c2ccc(C)cc2)cc1	none
CCc1ccc(NC(=O)Cn2c(=O)n(Cc3ccc(C)cc3)c(=O)c3cccnc32)cc1	none
